According to PubChem BioAssay (NCATS):
Several values for one entry are separate records, joined by “and”; a condition that tells them apart may be missing. Identical values can stand only once. Inconclusive results are not listed. Activity calls are given as the source filed them. Unless noted, the call rests on the fitted dose curve; in most records, active means well fitted curve in the direction sought with a large enough effect; inconclusive means small, poorly fitted or top-dose-only effect, or another doubt; inactive means no such curve, though single readings can be large; an effect the other way counts as inactive or inconclusive.

How the values were obtained:
[1] = Cell Viability - LYMP2-001 (AID 921);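 further: series mostly up to about 92 µM; cells exposed to compound for 24 h at 37 °C; 0% = DMSO only and full inhibition = tetraoctylammonium bromide control wells; nearly all actives have a fitted effect of over 70% in size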
How it was run: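 CellTiter-Glo luminescence (intracellular ATP) after 24 hr compound exposure at 37 C, 2500 lymphoblastoid cells/well in complete medium. AC50 fitted with standard Hill equation; tetraoctylammonium bromide positive control.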

[2] = MultiTox-Fluor Cytotoxicity Assay - LYMP1-001 - Live Cells (AID 947);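 further: 0% = DMSO only and full inhibition = tetraoctylammonium bromide control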
[3] = Cell Viability - LYMP2-012 (AID 982);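 further: cellular ATP by luciferase luminescence where a drop means cytotoxicity; cells exposed to compound for one day before reading; 0% = DMSO only and full loss = 92 µM tetraoctylammonium bromide; nearly all actives have a fitted effect of over 55% in size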
[4] = target: Estrogen receptor (Homo sapiens) (UniProt P03372); test: qHTS assay for small molecule antagonists of estrogen receptor alpha signaling (AID 588513; active means well fitted curve in the direction sought with a large enough effect in the signal ratio, with a control signal flat, not every such curve was filed as active; the % refers to the signal ratio; further: on the % scale 0 is the no-effect control and ±100 the full control effect)
Sequence of Estrogen receptor (Homo sapiens) (P03372 whole entry, looked up): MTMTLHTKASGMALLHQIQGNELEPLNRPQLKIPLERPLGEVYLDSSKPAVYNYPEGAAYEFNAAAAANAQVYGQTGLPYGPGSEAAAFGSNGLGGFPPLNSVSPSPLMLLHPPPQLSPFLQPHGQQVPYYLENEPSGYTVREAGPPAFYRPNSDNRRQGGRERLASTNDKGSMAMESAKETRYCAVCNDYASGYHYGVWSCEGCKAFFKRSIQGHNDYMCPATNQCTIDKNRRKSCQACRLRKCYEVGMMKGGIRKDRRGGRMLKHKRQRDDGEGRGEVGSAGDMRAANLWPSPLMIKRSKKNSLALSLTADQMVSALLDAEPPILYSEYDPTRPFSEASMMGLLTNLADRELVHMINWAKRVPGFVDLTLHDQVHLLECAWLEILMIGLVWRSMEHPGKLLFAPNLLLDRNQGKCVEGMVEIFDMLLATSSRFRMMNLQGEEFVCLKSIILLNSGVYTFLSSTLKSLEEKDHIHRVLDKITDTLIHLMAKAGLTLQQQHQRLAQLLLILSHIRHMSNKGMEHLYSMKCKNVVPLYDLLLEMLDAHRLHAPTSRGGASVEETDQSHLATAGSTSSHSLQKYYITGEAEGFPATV
How it was run: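 Beta-lactamase reporter, antagonist mode, HEK 293 GripTite cells; 0.5nM E2 stimulus, 18 h, 37 C; CCF4 dye 2 h RT; fluorescence. IC50 and efficacy from Hill fits, normalized to E2 and DMSO.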

[5] = target: Estrogen receptor (Homo sapiens) (UniProt P03372); test: qHTS assay for small molecule agonists of estrogen receptor alpha signaling (AID 588514; calls by dose curve; further: nearly all actives have a fitted effect of over 70% in size; further: potency means the concentration at half of the fitted maximal effect;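 on activation: 0% = vehicle only and 100% = reference agonist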)
How it was run: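 ER-alpha-UAS-bla GripTite HEK 293 cells in medium with 2% charcoal/dextran-treated FBS were treated with compound titrations at 37 C for 18 hrs; beta-lactamase reporter read by CCF4 fluorescence after 2 hrs at RT.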

[6] = target: Bile acid receptor (Homo sapiens) (UniProt Q96RI1); test: qHTS assay for small molecule antagonists of farnesoid X receptor signaling (AID 588526; calls by dose curve; further: on the % scale 0 is the no-effect control and ±100 the full control effect)
Sequence of Bile acid receptor (Homo sapiens) (Q96RI1 whole entry, looked up): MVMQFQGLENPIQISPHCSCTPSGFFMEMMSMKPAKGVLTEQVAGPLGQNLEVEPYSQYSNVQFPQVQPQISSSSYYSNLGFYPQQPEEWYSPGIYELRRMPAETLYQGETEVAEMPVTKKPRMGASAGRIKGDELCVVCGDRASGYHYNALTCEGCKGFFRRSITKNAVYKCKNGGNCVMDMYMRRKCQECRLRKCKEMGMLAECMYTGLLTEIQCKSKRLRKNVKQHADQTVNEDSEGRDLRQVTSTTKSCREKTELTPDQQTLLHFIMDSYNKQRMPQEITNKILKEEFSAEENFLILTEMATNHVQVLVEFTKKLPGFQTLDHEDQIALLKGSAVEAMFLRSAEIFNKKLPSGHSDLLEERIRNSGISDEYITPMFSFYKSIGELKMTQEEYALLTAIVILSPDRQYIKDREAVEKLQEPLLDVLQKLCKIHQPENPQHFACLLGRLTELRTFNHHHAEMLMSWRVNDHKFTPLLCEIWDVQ
How it was run: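 Beta-lactamase reporter antagonist mode: HEK293T FXR-UAS-bla cells, titrated compound, CDCA stimulation, 16 h 37 C, CCF4 dye 2 h RT. Data normalized to CDCA 50 uM and DMSO; Hill-fit IC50.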

[7] = target: Bile acid receptor (Homo sapiens) (UniProt Q96RI1); test: qHTS assay for small molecule agonists of farnesoid X receptor signaling (AID 588527; calls by dose curve;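 further: series mostly up to about 77 µM; 0% = vehicle basal and 100% = reference agonist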); conditions: HEK293T FXR-UAS-bla, beta-lactamase ratio, 16 h; active compounds read high
How it was run: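 Read-out: beta-lactamase reporter fluorescence with CCF4 substrate in GeneBLAzer FXR-UAS-bla HEK293T cells, after 16 h compound exposure at 37 C. Response scaled between DMSO basal (0%) and chenodeoxycholic acid at 100 uM (100%).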

[8] = target: Glucocorticoid receptor (Homo sapiens) (UniProt P04150); test: qHTS assay for small molecule agonists of glucocorticoid receptor signaling (AID 588532; active means well fitted curve in the direction sought with a large enough effect in the signal ratio, with a control signal flat; the % refers to the signal ratio;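 further: 100% = dexamethasone at 0.1 µM and 0% = DMSO only wells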); conditions: HeLa MMTV-bla, beta-lactamase ratio, agonist, 18 h; active compounds read high; percent of dexamethasone control, DMSO zero
Sequence of Glucocorticoid receptor (Homo sapiens) (P04150 whole entry, looked up): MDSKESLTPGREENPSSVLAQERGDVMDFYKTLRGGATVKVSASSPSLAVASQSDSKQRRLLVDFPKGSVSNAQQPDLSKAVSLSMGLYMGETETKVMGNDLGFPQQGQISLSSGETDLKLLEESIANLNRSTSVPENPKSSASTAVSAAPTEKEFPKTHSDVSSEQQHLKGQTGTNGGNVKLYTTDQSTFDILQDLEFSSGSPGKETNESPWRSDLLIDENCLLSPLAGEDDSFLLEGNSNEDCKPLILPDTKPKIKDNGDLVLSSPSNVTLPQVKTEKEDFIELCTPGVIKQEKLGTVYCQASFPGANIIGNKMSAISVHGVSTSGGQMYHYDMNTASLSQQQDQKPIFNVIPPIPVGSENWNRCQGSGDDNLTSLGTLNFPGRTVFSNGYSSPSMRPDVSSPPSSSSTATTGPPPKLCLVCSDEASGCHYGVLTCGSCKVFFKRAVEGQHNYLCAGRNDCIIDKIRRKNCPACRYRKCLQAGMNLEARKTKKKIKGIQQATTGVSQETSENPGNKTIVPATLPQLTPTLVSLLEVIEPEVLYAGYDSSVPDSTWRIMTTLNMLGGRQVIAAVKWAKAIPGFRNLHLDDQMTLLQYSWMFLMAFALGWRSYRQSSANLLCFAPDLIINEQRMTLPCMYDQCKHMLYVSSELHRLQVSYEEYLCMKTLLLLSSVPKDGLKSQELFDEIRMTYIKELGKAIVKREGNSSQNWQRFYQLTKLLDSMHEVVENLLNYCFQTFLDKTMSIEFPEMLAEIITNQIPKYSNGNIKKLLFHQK
How it was run: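 Using MMTV-bla HeLa cells in medium with 1% stripped FBS and 25 mM HEPES, compounds were titrated and incubated overnight-length (18 h). Beta-lactamase cleavage of CCF4 was quantified by dual-emission fluorescence.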

[9] = target: Glucocorticoid receptor (Homo sapiens) (UniProt P04150); test: qHTS assay for small molecule antagonists of glucocorticoid receptor signaling (AID 588533; active means well fitted inhibition curve with a large enough effect in the signal ratio, with a control signal flat, not every such curve was filed as active; the % refers to the signal ratio;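 further: cells stimulated with 2 nM dexamethasone as agonist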; further: potency means the concentration at half of the fitted maximal effect)
How it was run: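 Antagonist-mode qHTS: compound titrations added to GRE-bla HeLa cells, then dexamethasone 2 nM final; 18 h, 37 C. CCF4 FRET fluorescence normalized to dexamethasone and DMSO; IC50 from Hill fit.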

[10] = target: Peroxisome proliferator-activated receptor gamma (Homo sapiens) (UniProt P37231); test: qHTS assay for small molecule agonists of peroxisome proliferator-activated receptor gamma signaling (AID 588536; active means well fitted curve in the direction sought with a large enough effect in the signal ratio, with a control signal flat, not every such curve was filed as active; the % refers to the signal ratio;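 further: 0% = DMSO basal wells and 100% = rosiglitazone at 2 µM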)
Sequence of Peroxisome proliferator-activated receptor gamma (Homo sapiens) (P37231 whole entry, looked up): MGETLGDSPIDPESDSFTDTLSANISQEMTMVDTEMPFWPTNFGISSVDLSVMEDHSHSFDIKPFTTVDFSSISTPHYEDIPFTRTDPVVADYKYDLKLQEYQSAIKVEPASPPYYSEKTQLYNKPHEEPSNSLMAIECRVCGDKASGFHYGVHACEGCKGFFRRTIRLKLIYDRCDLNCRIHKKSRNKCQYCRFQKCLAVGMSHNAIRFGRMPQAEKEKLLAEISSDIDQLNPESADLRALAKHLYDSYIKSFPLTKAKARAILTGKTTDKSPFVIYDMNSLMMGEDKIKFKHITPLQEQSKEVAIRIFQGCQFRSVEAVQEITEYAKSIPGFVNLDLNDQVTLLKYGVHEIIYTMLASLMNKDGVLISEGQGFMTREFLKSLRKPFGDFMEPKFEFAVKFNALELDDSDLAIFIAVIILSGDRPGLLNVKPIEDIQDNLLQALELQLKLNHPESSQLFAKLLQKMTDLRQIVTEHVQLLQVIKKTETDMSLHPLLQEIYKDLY
How it was run: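 Test agents, titrated, stimulated HEK293 UAS-bla cells overnight (16 h, 37 C). Substrate CCF4 was then added for two hours at room temperature before fluorescence reading.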

[11] = target: Vitamin D3 receptor (Homo sapiens) (UniProt P11473); test: qHTS assay for small molecule antagonists of vitamin D receptor signaling (AID 588541; calls by dose curve;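 further: receptor activated by calcitriol during compound treatment; series mostly up to about 77 µM; on the % scale 0 is the no-effect control and ±100 the full control effect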)
Sequence of Vitamin D3 receptor (Homo sapiens) (P11473 whole entry, looked up): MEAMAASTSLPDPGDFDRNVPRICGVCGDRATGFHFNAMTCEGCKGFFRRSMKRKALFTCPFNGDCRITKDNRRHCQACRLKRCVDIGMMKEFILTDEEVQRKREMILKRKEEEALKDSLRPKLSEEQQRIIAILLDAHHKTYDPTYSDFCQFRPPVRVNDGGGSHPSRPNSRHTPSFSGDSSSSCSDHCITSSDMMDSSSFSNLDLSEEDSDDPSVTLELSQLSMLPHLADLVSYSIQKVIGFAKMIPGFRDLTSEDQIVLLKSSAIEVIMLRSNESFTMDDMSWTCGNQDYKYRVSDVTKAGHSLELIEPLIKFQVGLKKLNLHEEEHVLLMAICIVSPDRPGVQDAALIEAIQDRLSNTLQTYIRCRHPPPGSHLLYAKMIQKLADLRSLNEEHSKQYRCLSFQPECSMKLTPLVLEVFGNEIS
How it was run: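 Antagonist-mode beta-lactamase reporter assay: HEK293T VDR-UAS-bla cells were exposed to titrated compound alongside 1-alpha,25-dihydroxyvitamin D3 at 3 nM final for 16 h. Values were normalized to the 50 nM agonist control and DMSO basal, with IC50 and efficacy from Hill equation fits.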

[12] = target: Vitamin D3 receptor (Homo sapiens) (UniProt P11473); test: qHTS assay for small molecule agonists of vitamin D receptor signaling (AID 588543; calls by dose curve;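 further: 0% = DMSO basal and 100% = reference agonist control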)
How it was run: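 β-lactamase reporter, VDR-UAS-bla HEK293T, agonist mode. Cells plated 5 h at 37 °C, compound titration 16 h at 37 °C, CCF4 dye 2 h RT, ratio 460/530 nm. Hill fit → EC50, efficacy vs 50 nM 1α,25-(OH)2D3.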

[13] = qHTS assay for small molecule activators of the p53 signaling pathway (AID 651743; active means well fitted activation curve with a large enough effect in the signal ratio, not every such curve was filed as active; the % refers to the signal ratio; further: series mostly up to about 92 µM; % of control where 0% means no effect); conditions: HCT-116 p53RE-bla, beta-lactamase FRET ratio, 16 h; activation: active compounds read high
How it was run: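 Screen for p53 pathway agonists uses stably transfected p53RE-bla HCT-116 cells, 4,000 per well, treated 16 h at 37 C with compounds in DMSO.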

[14] = target: Nuclear receptor ROR-gamma (Homo sapiens) (UniProt P51449); test: qHTS assay for small molecule antagonists of the retinoid-related orphan receptor gamma (ROR-gamma) signaling pathway (AID 651802); further: nearly all actives have a fitted effect of over 60% in size; further: potency means the concentration at half of the fitted maximal effect
Sequence of Nuclear receptor ROR-gamma (Homo sapiens) (P51449 whole entry, looked up): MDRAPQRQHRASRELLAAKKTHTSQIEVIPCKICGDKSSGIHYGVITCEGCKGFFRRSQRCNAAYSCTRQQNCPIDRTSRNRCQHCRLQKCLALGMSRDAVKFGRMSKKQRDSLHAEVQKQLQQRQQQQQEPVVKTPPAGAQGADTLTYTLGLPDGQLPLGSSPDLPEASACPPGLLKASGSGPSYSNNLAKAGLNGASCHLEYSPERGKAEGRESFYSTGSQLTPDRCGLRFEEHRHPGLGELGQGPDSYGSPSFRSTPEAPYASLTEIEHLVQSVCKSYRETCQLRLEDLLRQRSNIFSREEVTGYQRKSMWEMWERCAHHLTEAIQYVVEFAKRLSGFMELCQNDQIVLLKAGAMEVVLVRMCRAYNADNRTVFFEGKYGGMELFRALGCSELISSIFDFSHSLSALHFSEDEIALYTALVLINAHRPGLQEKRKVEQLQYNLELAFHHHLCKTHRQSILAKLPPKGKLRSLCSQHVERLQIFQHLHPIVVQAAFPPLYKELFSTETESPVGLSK
How it was run: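 CHO cells carrying TET-inducible ROR-gamma and an ROR response element–luciferase reporter were exposed to compound, then induced with doxycycline. After 16hr at 37C, luminescence was read; lower signal indicates antagonism.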

[15] = qHTS assay for small molecule antagonists of the retinoid-related orphan receptor gamma (ROR-gamma) signaling pathway - cell viability counter screen (AID 720652; active means well fitted curve in the direction sought with a large enough effect in the repeat runs; an effect the other way counts as inactive or inconclusive;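 further: series mostly up to about 92 µM; compound exposure lasted 16 hr before ATP read; on the % scale 0 is the no-effect control and ±100 the full control effect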)
How it was run: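 Counter screen in CHO cells carrying TET-inducible ROR-gamma and an ROR response element-luciferase reporter; cells plated 5 hr, compound pinned, doxycycline added, then 16 hr at 37 C. Viability read as intracellular ATP by CellTiter-Glo luminescence.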

[16] = target: Nuclear receptor subfamily 1 group I member 2 (Rattus norvegicus) (UniProt Q9R1A7); test: qHTS assay for small molecule activators of the rat pregnane X receptor (rPXR) signaling pathway (AID 651751; call rule not given here; further: 0% is about no effect); conditions: rPXR reporter cells, luciferase (One-Glo), 24 h
Sequence of Nuclear receptor subfamily 1 group I member 2 (Rattus norvegicus) (Q9R1A7 whole entry, looked up): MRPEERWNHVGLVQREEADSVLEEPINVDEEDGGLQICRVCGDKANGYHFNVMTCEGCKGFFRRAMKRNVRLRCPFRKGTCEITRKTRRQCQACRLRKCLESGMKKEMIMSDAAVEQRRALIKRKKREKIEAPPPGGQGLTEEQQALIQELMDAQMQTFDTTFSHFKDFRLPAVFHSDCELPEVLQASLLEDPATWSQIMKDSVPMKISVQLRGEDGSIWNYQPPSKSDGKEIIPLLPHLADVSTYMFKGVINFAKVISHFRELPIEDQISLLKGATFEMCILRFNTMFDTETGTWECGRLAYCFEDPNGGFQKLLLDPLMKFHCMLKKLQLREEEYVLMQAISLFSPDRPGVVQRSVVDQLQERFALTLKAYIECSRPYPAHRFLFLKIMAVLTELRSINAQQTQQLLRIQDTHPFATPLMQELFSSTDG

[17] = qHTS assay for small molecule activators of the human pregnane X receptor (PXR) signaling pathway (AID 720659; call rule not given here; further: 0% is about no effect)
[18] = MultiTox-Fluor Cytotoxicity Assay - LYMP1-003 - Dead Cells (AID 961); further: nearly all actives have a fitted effect of over 70% in size
How it was run: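 LYMP1-003 lymphoblastoid, 2500 cells/well, 5 hr settle then 16 hr cpd at 37 C; MultiTox-Fluor reagent 60 min RT; Ex/Em 485/520 dead-cell signal; norm. DMSO = 0%, 15 uM tetraoctylammonium bromide = 100%; Hill AC50.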

[19] = qHTS assay for small molecule agonists of the antioxidant response element (ARE) signaling pathway (AID 651741; active means well fitted activation curve with a large enough effect in the signal ratio; the % refers to the signal ratio; further: potency means the concentration at half of the fitted maximal effect; on activation: % of control where 0% means no effect)
How it was run: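 Seeding 2,000 ARE-bla HepG2 cells per well preceded a 5 h incubation at 37 C/5% CO2 and a 16 h compound exposure at 37 C. Beta-lactamase reporter activity was then quantified by fluorescence after 2 h with LiveBLAzer B/G FRET substrate.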

[20] = qHTS assay for small molecule activators of the nuclear factor-kappa B (NF-kB) signaling pathway (AID 651749; active means well fitted activation curve with a large enough effect in the signal ratio; the % refers to the signal ratio; further: series mostly up to about 77 µM; % of control where 0% means no effect); conditions: NF-kB-bla ME-180 cells, beta-lactamase FRET ratio, 16 h; activation: active compounds read high
How it was run: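 Stably transfected ME-180 line; NF-kB response element upstream of beta-lactamase. Treatment: compound or DMSO, 16 hr. Detection: fluorescent FRET substrate.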

C1CCC2CCCCC2C1 (stereo not drawn)
inactive: Potency [1] | Potency [2] | Potency [3] | Potency [4] | Potency [5] | outcome [6] | activation [7] -3.01% | activation [8] 11.1% | Potency [9] | outcome [10] | outcome [11] | outcome [12] | activation [13] -0.562% | Potency [14] | Potency [15] | max response [16] 1.72% | outcome [17]

NC(=S)Nc1ccccc1
inactive: Potency [1] | Potency [2] | Potency [18] | Potency [3] | Potency [4] | Potency [5] | outcome [6] | activation [7] -3.05% and -3.49% | activation [8] 11.7% | Potency [9] | outcome [10] | outcome [11] | outcome [12] | Potency [19] | activation [20] -0.0044% and -1.03% and -0.459% | Potency [14] | Potency [15]

C[C@]12CC[C@H]3[C@@H](CCC4=CC(=O)CC[C@@]43C)[C@@H]1CC[C@@H]2O
inactive: Potency [1] | Potency [2] | Potency [3] | activation [8] -9.17% | outcome [12] | activation [13] -0.245% | Potency [15] | max response [16] 3.05% | outcome [17]
active: Potency [9] 7.08 µM | Potency [14] 26.6 µM

Nc1ccc(Br)cc1
inactive: Potency [1] | Potency [2] | Potency [3] | Potency [4] | Potency [5] | outcome [6] | activation [7] 0.791% | activation [8] -2.07% | Potency [9] | activation [13] -1.91% | activation [20] -0.0985% | Potency [14] | Potency [15] | max response [16] -3.71% | outcome [17]

CC(C)(c1ccccc1)c1ccc(O)cc1
inactive: Potency [1] | Potency [2] | Potency [3] | Potency [4] | outcome [6] | activation [7] 1.02% and 4.37% | activation [8] 2.95% and 9.77% | Potency [9] | outcome [10] | outcome [11] | outcome [12] | activation [13] -4.52% and -0.799% | activation [20] -0.397% and -3.49% | Potency [14] | Potency [15] | max response [16] 0.482% and 0.567%
active: Potency [5] 1.78 µM and 3.16 µM

BrCCBr
inactive: Potency [1] | Potency [18] | Potency [3] | Potency [4] | Potency [5] | activation [8] 2.21% and 1.87% | Potency [9] | outcome [10] | outcome [11] | outcome [12] | Potency [19] | activation [13] -3.11% and 0.969% | activation [20] -0.199% and 0.87% | Potency [14] | Potency [15] | max response [16] 2.8% and -1.13% | outcome [17]

Clc1ccc2ccccc2c1
inactive: Potency [1] | Potency [2] | Potency [18] | Potency [3] | Potency [4] | Potency [5] | outcome [6] | activation [7] -2.62% | activation [8] -0.849% | Potency [9] | outcome [10] | outcome [11] | outcome [12] | Potency [19] | activation [13] 1.92% | Potency [14] | Potency [15] | max response [16] 7.07% | outcome [17]

c1nc[nH]n1
inactive: Potency [1] | Potency [2] | Potency [18] | Potency [3] | Potency [4] | Potency [5] | outcome [6] | activation [7] 0.583% | activation [8] 11.9% | Potency [9] | outcome [10] | outcome [11] | outcome [12] | activation [13] -1.22% | activation [20] 0.14% | Potency [14] | Potency [15] | max response [16] 0.756% | outcome [17]

CCOc1ccc(N)cc1
inactive: Potency [1] | Potency [18] | Potency [3] | Potency [4] | Potency [5] | outcome [6] | activation [7] -2.12% | activation [8] 2.46% | Potency [9] | outcome [12] | activation [13] 1.96% | activation [20] -0.228% | Potency [14] | Potency [15] | max response [16] 3.36% | outcome [17]

Nc1ccccc1Cl
inactive: Potency [1] | Potency [2] | Potency [3] | Potency [4] | Potency [5] | outcome [6] | activation [7] -1.66% | activation [8] -0.0832% | Potency [9] | outcome [10] | outcome [11] | outcome [12] | Potency [19] | activation [13] -1.73% | activation [20] 0.524% | Potency [14] | max response [16] 9.37% | outcome [17]

CCSC(=O)Cl
inactive: Potency [1] | Potency [2] | Potency [18] | Potency [3] | Potency [4] | Potency [5] | outcome [6] | activation [7] -1.31% | activation [8] 17.3% | Potency [9] | outcome [10] | outcome [11] | outcome [12] | Potency [19] | activation [13] -1.99% | activation [20] -1.04% | Potency [14] | Potency [15] | max response [16] 4.31% | outcome [17]

O=NN(CCO)CCO
inactive: Potency [1] | Potency [18] | Potency [3] | Potency [4] | Potency [5] | outcome [6] | activation [7] 3.77% | Potency [9] | outcome [10] | outcome [11] | outcome [12] | Potency [19] | activation [13] -2.59% | Potency [14] | Potency [15] | max response [16] 3.2% | outcome [17]

Cc1ccccc1N
inactive: Potency [1] | Potency [2] | Potency [3] | Potency [19] | activation [13] -1.62% and -3.19% | activation [20] 0.244% and -0.381% | Potency [14] | Potency [15] | max response [16] -2.81% and 0.311% | outcome [17]

CC(=O)[O-].CC(=O)[O-].O.O.O.[Pb+2]
active: Potency [19] 33.5 µM and 37.6 µM
inactive: Potency [1] | Potency [2] | Potency [18] | Potency [3] | Potency [15]

CC(C)(C)OO
inactive: Potency [1] | Potency [2] | Potency [18] | Potency [3] | outcome [10] | outcome [11] | outcome [12] | Potency [19] | activation [13] 0.296% | activation [20] -0.974% and 0.475% | Potency [14] | Potency [15] | max response [16] 1.05% and -0.992% | outcome [17]

[O-][Br+2]([O-])O
inactive: Potency [1] | Potency [18] | Potency [3] | Potency [4] | Potency [5] | activation [8] 11.8% and -3.56% | Potency [9] | outcome [10] | outcome [11] | outcome [12] | Potency [19] | activation [13] -0.499% and 0.319% | activation [20] 0.211% and 0.528% | Potency [14] | Potency [15]
